The values below come from PubChem BioAssay AID651784 (National Center for Advancing Translational Sciences (NCATS), 2012).

“And” between values parts separate entries of the source, which are not always exact repeats. Equal entries are not always repeated. Results filed as inconclusive are left out. The source made the active and inactive calls. Calls follow the shape of the dose curve; as a rule, active = well fitted inhibition curve with a large enough effect; inconclusive = small, poorly fitted or top-dose-only effect; inactive = no such curve, though single readings can be large or run the other way.
Potency is read from the fitted curve at half-maximal effect.

This experiment is described as follows: Acumen qHTS Assay for Inhibitors of the mTORC1 Signaling Pathway in MEF (Tsc2-/-, p53-/-) Cells: Hit Validation.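 Also: phospho-rpS6 Ser235/236 immunofluorescence normalized to propidium iodide cell count; nearly all actives have a fitted effect of over 65% in size.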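 As to activity change, negative = inhibition: cells exposed to compound for 24 hours; plate controls were DMSO for no effect and 7.5 nM rapamycin control for full effect.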 The following applies: Acumen imaging; activity change, negative = inhibition: at 37.3 µM (top of the series). A general note: Quantitative high-throughput screening tests each substance at several concentrations.
Consider `O=C(Nc1ccc2oc(-c3cc(Br)ccc3Cl)nc2c1)c1cc2ccccc2o1`, for which the activity change, negative = inhibition is -105%.

In the case of `Cc1cc(C)c(/C=C2\C(=O)Nc3ccccc32)[nH]1`, the activity change, negative = inhibition was 0.812% and 7.57%.

For the molecule `COc1ccc(OC)c(NC(=O)c2nc(S(=O)(=O)Cc3ccc(F)cc3)ncc2Cl)c1`, the Potency was 2070 nM (active).

For `CN1CCC(Nc2ncc3ncnc(Nc4ccc(F)c(Cl)c4)c3n2)CC1`, the activity change, negative = inhibition is -95%.

For the molecule `Cc1ccc(C(C)C)c(OCC(=O)Nc2cc(-c3nc4ccccc4[nH]3)ccc2C)c1`, the activity change, negative = inhibition was -3.97%.

In the case of `CC(C)(C)c1ccc(C2NC(=O)c3n[nH]c(-c4cccs4)c32)cc1` (configuration not stated), the activity change, negative = inhibition is -6.84%.

For the molecule `CCc1ccc(NC(=O)Cn2nc(C(F)(F)F)c3c2CCCC3)cc1`, the activity change, negative = inhibition was -28%.

As for `CCN1CCOC(=O)C1CC(=O)Nc1ccc(Br)cc1` (configuration not stated), the activity change, negative = inhibition was -3.02%.

Regarding `CCS(=O)(=O)c1ccccc1C(=O)N(Cc1cccnc1)c1nc2cc(C)c(C)cc2s1`, the activity change, negative = inhibition is -10%.

With `COc1ccc(OCc2nc3c4c(-c5ccccc5)c(-c5ccccc5)oc4ncn3n2)cc1`, the activity change, negative = inhibition was determined as 3.1%.

Turning to `CC1CCCN(CCCNC(=O)c2cc3c(Cl)nc4ccccc4c3s2)C1` (configuration not stated), the activity change, negative = inhibition is -16.9%.

As for `COc1ccc(Oc2nc3c(C)cccn3c(=O)c2/C=C(\C#N)c2nc3ccccc3[nH]2)cc1`, the activity change, negative = inhibition worked out at 11.5%.

Take `Cc1noc(/C=C/N(C)C)c1S(=O)(=O)N1CCCC(C(=O)Nc2ccc(F)cc2F)C1` (configuration not stated): the Potency is 1850 nM (active).

For `COc1cc(C(=O)NC(c2ccccc2Cl)c2cc(Cl)c3cccnc3c2O)cc(OC)c1OC` (configuration not stated), the Potency was 2330 nM (active).

Regarding `Cc1cccc(CS(=O)(=O)c2ncc(Cl)c(C(=O)NCc3ccccc3)n2)c1`, the activity change, negative = inhibition is -111%.

Regarding `COc1ccc(S(=O)(=O)N(Cc2nc(-c3cccc(C)c3)no2)C2CCCCC2)cc1`, the activity change, negative = inhibition is -16.2%.

Turning to `COc1ccc(Cl)cc1C1CC(=O)Nc2cc3c(cc21)OCCO3` (configuration not stated), the activity change, negative = inhibition is -26.9%.

`Cc1ccc2[nH]c(=O)c3cc(C(=O)NCCCN4CCC(C)CC4)sc3c2c1`: the Potency was 13100 nM (active).

`O=C(NC1CCCCC1)/C(=C/c1ccc(Cl)cc1)NC(=O)c1ccccc1`: the activity change, negative = inhibition is -5.63%.

With `CCN1CCC(N(Cc2ccc(F)cc2)C(=O)Nc2ccc(C)c(F)c2)CC1`, the activity change, negative = inhibition was determined as 5.5%.

`Cn1nc(-c2ccc(OCC(=O)Nc3ccccc3)cc2)c2ccccc2c1=O`: the activity change, negative = inhibition was -11.2%.

Regarding `COc1cc(NC(=O)CSc2ccc(-c3ccccn3)nn2)cc(OC)c1`, the activity change, negative = inhibition is -6.23%.
